# Columns and labels:
# Test in all cases: DAPPL (digital affinity profiling via proximity ligation, sequencing); 10 mM Tris-HCl pH 7.5, 50 mM NaCl, 1 mM DTT, 4% glycerol, room temperature, 30 min; GST-TFs on glutathione beads, 16-mer random dsDNA library, 0.1% formaldehyde crosslink after washing; high values mean tight binding
# FEV = biological target: T1, FEV (Homo sapiens, UniProt Q99581 1-238); settings: protein: recombinant; tags: N-terminal GST; dsDNA, one strand shown
# T1 sequence: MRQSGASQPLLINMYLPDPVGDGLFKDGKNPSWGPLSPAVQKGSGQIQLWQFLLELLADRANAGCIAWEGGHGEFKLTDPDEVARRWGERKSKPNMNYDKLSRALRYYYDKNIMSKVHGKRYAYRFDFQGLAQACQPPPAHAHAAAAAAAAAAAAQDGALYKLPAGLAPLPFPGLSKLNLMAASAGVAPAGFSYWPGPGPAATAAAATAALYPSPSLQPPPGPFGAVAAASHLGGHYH
# How it was run: (§1)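 Binding signal is each hexamer's read frequency for a factor divided by its frequency in the tag-only sample. The factors were GST-fused human transcription factors from yeast, captured on glutathione beads, DNA-barcoded and pooled with that sample. Pools were incubated with 200 nmole of a random double-stranded 16-mer DNA library in Tris/NaCl/DTT/glycerol buffer at room temperature for 30 min, then washed, crosslinked with 0.1% formaldehyde, proximity-ligated with BsaI/T4 ligase (1 h, 37 °C), PCR-amplified and sequenced on an Illumina NextSeq500.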
# ETV5 = ETV5 (Homo sapiens, UniProt P41161 1-510); settings: protein: recombinant; tags: N-terminal GST; dsDNA, one strand shown
# How it was run: as §1
# HSF1 = HSF1 (Homo sapiens, UniProt Q00613 1-529); settings: protein: recombinant; tags: N-terminal GST; chain copies: 3; dsDNA, one strand shown
# How it was run: as §1
# ELF4 = ELF4 (Homo sapiens, UniProt Q99607 1-663); settings: protein: recombinant; tags: N-terminal GST; dsDNA, one strand shown
# How it was run: as §1
# ELK4 = biological target: T2, ELK4 (Homo sapiens, UniProt P28324-2 1-405); settings: protein: recombinant; tags: N-terminal GST; dsDNA, one strand shown
# T2 sequence: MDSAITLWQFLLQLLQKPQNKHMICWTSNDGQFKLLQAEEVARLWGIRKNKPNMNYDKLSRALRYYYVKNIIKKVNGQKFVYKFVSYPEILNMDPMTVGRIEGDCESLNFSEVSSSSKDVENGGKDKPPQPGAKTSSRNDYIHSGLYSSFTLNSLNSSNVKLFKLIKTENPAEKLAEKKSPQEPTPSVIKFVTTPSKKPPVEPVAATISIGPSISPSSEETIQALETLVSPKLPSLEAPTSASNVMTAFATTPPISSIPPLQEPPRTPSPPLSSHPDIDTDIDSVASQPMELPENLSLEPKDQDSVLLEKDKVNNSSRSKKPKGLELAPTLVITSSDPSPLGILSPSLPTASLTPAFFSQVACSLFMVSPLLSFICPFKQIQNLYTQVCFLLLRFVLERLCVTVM
# How it was run: as §1
# ETV2 = biological target: T3, ETV2 (Homo sapiens, UniProt O00321 1-342); settings: protein: recombinant; tags: N-terminal GST; dsDNA, one strand shown
# T3 sequence: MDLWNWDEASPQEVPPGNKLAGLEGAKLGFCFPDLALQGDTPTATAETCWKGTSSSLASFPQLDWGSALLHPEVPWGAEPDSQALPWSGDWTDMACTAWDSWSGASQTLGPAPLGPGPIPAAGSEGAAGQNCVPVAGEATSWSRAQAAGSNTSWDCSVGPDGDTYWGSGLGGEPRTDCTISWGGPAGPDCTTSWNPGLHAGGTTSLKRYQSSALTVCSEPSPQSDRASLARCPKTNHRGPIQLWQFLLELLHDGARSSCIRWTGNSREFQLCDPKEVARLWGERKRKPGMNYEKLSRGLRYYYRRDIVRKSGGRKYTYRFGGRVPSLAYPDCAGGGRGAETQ
# How it was run: as §1
# ELF3 = biological target: T4, ELF3 (Homo sapiens, UniProt P78545 1-371); settings: protein: recombinant; tags: N-terminal GST; dsDNA, one strand shown
# T4 sequence: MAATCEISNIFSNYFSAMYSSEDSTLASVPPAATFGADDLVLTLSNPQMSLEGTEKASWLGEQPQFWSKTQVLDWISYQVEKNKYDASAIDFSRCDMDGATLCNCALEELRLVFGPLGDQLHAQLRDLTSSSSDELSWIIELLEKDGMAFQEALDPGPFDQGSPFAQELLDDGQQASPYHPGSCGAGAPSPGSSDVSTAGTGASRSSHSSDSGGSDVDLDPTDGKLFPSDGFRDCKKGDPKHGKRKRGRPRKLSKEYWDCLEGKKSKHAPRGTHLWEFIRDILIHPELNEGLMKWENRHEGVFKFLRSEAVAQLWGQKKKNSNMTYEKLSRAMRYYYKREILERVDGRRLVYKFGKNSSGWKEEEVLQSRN
# How it was run: as §1
# CRX = CRX (Homo sapiens, UniProt O43186 1-299); settings: protein: recombinant; tags: N-terminal GST; dsDNA, one strand shown
# How it was run: as §1
# ETV1 = ETV1 (Homo sapiens, UniProt P50549 1-477); settings: protein: recombinant; tags: N-terminal GST; dsDNA, one strand shown
# How it was run: as §1
# ERF = biological target: T5, ERF (Homo sapiens, UniProt P50548 1-548); settings: protein: recombinant; tags: N-terminal GST; dsDNA, one strand shown
# T5 sequence: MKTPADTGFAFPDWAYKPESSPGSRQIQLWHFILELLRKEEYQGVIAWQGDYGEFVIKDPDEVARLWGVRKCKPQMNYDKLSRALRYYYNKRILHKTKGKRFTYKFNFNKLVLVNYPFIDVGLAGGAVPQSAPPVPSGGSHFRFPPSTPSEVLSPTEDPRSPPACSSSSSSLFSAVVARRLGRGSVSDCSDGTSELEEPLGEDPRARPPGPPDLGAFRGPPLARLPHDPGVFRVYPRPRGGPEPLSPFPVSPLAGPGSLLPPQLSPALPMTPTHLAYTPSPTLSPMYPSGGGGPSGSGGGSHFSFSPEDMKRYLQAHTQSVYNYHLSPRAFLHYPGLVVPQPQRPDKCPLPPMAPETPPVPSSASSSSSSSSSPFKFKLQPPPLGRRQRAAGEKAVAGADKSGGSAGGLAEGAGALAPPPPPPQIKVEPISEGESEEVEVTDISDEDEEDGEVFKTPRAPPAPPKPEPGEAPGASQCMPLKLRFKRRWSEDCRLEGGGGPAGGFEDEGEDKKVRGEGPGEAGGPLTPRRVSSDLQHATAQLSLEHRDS
# How it was run: as §1
# ETV3L = biological target: T6, ETV3L (Homo sapiens, UniProt Q6ZN32 1-361); settings: protein: recombinant; tags: N-terminal GST; dsDNA, one strand shown
# T6 sequence: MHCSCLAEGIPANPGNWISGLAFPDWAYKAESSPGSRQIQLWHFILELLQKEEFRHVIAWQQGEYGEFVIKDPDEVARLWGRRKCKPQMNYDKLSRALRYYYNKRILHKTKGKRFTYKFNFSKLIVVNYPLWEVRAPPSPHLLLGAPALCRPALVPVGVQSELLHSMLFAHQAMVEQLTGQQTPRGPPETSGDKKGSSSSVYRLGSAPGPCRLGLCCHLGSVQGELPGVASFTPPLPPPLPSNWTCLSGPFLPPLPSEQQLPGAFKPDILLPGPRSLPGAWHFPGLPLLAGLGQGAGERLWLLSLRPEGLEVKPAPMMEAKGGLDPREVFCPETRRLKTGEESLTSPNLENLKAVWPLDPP
# How it was run: as §1
# ETS2 = biological target: T7, ETS2 (Homo sapiens, UniProt P15036 1-469); settings: protein: recombinant; tags: N-terminal GST; dsDNA, one strand shown
# T7 sequence: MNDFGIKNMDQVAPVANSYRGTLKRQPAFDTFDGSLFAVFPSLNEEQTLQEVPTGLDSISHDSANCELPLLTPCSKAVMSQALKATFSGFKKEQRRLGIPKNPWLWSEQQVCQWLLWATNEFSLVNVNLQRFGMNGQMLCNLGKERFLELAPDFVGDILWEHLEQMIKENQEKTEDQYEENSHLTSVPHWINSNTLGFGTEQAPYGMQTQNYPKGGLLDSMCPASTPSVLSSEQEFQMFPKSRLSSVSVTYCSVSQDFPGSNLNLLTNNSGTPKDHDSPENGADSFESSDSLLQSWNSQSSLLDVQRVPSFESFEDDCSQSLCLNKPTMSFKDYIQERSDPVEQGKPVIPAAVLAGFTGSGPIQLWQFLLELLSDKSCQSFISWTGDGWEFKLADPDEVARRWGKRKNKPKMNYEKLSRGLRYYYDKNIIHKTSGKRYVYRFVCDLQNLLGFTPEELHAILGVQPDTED
# How it was run: as §1
# SPDEF = biological target: T8, SPDEF (Homo sapiens, UniProt O95238 1-335); settings: protein: recombinant; tags: N-terminal GST; dsDNA, one strand shown
# T8 sequence: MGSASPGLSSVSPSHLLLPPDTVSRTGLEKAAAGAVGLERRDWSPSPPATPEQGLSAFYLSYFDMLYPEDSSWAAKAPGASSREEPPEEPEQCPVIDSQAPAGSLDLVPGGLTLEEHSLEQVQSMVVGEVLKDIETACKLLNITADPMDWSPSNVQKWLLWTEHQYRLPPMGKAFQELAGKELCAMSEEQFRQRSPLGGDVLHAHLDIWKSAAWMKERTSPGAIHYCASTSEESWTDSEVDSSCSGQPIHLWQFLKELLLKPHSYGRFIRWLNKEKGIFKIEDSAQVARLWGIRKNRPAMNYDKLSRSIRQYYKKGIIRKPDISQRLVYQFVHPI
# How it was run: as §1
# ETV7 = biological target: T9, ETV7 (Homo sapiens, UniProt Q9Y603 1-341); settings: protein: recombinant; tags: N-terminal GST; dsDNA, one strand shown
# T9 sequence: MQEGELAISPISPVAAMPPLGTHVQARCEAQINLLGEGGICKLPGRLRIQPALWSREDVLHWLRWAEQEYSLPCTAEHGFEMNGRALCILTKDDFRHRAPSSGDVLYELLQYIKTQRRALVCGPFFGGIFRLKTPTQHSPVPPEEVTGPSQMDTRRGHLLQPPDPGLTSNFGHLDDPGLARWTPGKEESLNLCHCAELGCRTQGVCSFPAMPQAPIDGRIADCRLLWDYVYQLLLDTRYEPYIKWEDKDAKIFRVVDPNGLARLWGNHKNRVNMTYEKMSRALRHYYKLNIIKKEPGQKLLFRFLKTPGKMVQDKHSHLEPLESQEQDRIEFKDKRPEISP
# How it was run: as §1
# ETV3 = biological target: T10, ETV3 (Homo sapiens, UniProt P41162-2 1-143); settings: protein: recombinant; tags: N-terminal GST; dsDNA, one strand shown
# T10 sequence: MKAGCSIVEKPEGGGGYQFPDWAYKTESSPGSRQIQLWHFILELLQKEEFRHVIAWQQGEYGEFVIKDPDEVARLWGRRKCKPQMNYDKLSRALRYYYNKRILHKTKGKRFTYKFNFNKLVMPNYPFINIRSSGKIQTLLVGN
# How it was run: as §1
# ETV6 = ETV6 (Homo sapiens, UniProt P41212 1-452); settings: protein: recombinant; tags: N-terminal GST; dsDNA, one strand shown
# How it was run: as §1
# Sequence of ELF4 (Q99607 whole entry): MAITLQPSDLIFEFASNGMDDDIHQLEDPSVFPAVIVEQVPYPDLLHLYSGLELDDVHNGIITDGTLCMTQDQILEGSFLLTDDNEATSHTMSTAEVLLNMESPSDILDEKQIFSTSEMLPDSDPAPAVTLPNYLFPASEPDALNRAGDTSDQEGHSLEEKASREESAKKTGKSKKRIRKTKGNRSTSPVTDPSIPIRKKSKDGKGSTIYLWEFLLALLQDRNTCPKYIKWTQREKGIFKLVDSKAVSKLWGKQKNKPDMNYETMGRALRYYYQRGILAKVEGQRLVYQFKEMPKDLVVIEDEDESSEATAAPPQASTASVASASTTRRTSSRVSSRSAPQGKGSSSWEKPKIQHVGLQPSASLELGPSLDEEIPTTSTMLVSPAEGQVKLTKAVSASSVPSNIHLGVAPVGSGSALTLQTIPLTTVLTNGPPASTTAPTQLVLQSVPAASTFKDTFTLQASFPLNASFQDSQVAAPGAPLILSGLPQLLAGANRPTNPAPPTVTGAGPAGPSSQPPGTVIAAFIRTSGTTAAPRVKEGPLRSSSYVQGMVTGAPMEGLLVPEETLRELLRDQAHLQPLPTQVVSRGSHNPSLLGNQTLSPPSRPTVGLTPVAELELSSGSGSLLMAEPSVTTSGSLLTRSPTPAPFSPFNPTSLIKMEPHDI
# Sequence of ETV5 (P41161 whole entry): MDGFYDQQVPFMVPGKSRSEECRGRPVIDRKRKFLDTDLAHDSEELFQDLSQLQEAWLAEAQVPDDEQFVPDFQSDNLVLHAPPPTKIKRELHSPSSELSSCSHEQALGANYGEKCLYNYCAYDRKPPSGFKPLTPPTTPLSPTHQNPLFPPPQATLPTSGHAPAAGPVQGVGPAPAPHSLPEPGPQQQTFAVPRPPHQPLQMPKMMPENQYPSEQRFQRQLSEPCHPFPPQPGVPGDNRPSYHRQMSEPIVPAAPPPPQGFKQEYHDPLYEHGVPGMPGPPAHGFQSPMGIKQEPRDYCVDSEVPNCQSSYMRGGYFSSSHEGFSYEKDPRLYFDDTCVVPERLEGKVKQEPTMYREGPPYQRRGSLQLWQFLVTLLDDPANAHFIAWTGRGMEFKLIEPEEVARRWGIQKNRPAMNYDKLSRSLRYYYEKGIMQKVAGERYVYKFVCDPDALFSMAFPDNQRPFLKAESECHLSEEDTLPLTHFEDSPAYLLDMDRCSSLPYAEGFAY
# Sequence of ETV1 (P50549 whole entry): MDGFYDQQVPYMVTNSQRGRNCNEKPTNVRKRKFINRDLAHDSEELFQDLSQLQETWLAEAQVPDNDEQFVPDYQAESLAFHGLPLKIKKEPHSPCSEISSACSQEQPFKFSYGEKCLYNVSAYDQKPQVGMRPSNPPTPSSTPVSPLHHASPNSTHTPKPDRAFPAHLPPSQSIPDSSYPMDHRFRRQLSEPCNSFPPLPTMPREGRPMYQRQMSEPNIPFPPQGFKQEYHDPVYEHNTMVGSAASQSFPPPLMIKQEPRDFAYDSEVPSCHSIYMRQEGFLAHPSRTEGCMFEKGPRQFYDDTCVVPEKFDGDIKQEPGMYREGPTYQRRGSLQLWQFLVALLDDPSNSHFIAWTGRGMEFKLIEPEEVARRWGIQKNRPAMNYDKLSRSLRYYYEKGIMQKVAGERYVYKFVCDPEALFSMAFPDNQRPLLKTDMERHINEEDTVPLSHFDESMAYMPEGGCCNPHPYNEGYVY
# Sequence of CRX (O43186 whole entry): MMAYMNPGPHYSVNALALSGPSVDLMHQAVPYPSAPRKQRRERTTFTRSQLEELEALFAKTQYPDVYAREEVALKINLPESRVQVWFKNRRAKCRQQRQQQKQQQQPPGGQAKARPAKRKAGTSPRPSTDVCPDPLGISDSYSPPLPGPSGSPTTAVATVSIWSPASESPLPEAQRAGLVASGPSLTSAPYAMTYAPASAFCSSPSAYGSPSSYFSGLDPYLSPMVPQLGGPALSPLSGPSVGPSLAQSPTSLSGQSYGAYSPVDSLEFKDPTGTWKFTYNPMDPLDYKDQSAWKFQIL
# Sequence of ETV6 (P41212 whole entry): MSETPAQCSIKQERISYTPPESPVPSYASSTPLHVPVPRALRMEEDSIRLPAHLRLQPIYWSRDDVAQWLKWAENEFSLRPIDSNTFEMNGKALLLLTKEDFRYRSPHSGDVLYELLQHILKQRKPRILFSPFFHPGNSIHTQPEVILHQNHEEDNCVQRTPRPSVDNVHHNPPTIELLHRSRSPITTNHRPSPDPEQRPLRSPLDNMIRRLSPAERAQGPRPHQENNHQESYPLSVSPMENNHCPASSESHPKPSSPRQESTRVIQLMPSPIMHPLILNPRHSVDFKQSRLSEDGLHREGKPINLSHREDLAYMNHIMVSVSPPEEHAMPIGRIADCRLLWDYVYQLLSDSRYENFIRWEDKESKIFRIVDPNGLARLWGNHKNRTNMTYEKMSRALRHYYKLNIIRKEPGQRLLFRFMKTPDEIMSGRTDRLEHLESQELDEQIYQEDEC
# Sequence of HSF1 (Q00613 whole entry): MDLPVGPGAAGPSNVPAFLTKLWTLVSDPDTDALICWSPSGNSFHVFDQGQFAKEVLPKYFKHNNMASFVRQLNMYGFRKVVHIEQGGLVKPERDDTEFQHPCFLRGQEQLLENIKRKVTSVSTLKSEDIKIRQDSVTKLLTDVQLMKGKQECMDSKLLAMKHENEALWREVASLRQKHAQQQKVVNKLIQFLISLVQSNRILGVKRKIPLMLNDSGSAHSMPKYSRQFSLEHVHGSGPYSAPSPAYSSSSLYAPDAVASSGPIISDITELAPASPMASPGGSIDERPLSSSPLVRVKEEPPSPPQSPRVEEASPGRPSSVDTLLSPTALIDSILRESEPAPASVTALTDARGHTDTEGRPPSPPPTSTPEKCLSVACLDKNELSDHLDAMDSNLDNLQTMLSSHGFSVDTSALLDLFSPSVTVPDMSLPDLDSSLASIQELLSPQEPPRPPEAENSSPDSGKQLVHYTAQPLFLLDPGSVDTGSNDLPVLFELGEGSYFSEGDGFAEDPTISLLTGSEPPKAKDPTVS
sequence,measurement,setting,value
TTTAGG,binding signal,FEV,"1.09 fold enrichment (6-mer frequency, TF over GST control)"
same,binding signal,ETV5,"1.06 fold enrichment (6-mer frequency, TF over GST control)"
same,binding signal,HSF1,"1.25 fold enrichment (6-mer frequency, TF over GST control)"
same,binding signal,ELF4,"1.05 fold enrichment (6-mer frequency, TF over GST control)"
same,binding signal,ELK4,"1.11 fold enrichment (6-mer frequency, TF over GST control)"
same,binding signal,ETV2,"1.09 fold enrichment (6-mer frequency, TF over GST control)"
same,binding signal,ELF3,"1.09 fold enrichment (6-mer frequency, TF over GST control)"
same,binding signal,CRX,"1.5 fold enrichment (6-mer frequency, TF over GST control)"
same,binding signal,ETV1,"1.13 fold enrichment (6-mer frequency, TF over GST control)"
same,binding signal,ERF,"1.22 fold enrichment (6-mer frequency, TF over GST control)"
same,binding signal,ETV3L,"1.02 fold enrichment (6-mer frequency, TF over GST control)"
same,binding signal,ETS2,"1.11 fold enrichment (6-mer frequency, TF over GST control)"
same,binding signal,SPDEF,"1.09 fold enrichment (6-mer frequency, TF over GST control)"
same,binding signal,ETV7,"1.19 fold enrichment (6-mer frequency, TF over GST control)"
same,binding signal,ETV3,"1.07 fold enrichment (6-mer frequency, TF over GST control)"
same,binding signal,ETV6,"1.19 fold enrichment (6-mer frequency, TF over GST control)"

# From PMC7862700, “An all-to-all approach to the identification of sequence-specific readers for epigenetic DNA modifications on cytosine”
